The record followed here is the supplement of paper PMC9334596.

This test concerns mPer2Luc MEF. Description: PER2::LUC luminescence relative to vehicle control (fold of vehicle); higher = higher PER2::LUC reporter signal. The following applies: 10 µM. The method, boiled down:
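Compounds from commercial libraries were added at 10 μM to 384-well plates seeded 48 h earlier with ~3000 mPer2Luc mouse embryonic fibroblasts per well. The cells were kept in DMEM with 10% FBS at 37 °C and 5% CO2. Luminescence was read with ONE-Glo 24 h and 30 h after treatment, then an alamarBlue viability assay was run. Values are PER2::LUC luminescence relative to vehicle control, as fold change.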

“And” between values parts separate entries of the source, which are not always exact repeats. Equal values may be shown once. Whole data set: some 5,300 compounds, median “PER2::LUC luminescence relative to vehicle control” near 0.96, cut for the highest 2% near 1.3. The sample holds the highest values, similar compounds and a random draw of the others, so the mix is not that of the screen.

With `C[C@@H]1O[C@@H](O[C@@H]2[C@@H](O)[C@H](O)[C@@H](CO)O[C@H]2c2c(O)cc(O)c3c(=O)cc(-c4ccc(O)cc4)oc23)[C@H](O)[C@H](O)[C@H]1O`, the “PER2::LUC luminescence” value by setting is: (time after treatment 24 h) 1.04; (time after treatment 30 h) 0.979.
As for `COc1ccccc1C(=O)Nc1cc2c(cc1N1CCCCC1)n(C)c(=O)n2C`, the “PER2::LUC luminescence” value (time after treatment 24 h) amounted to 0.765 and the “PER2::LUC luminescence” value (time after treatment 30 h) was 0.829.
Turning to `COc1ccc(CNC(=O)c2sc3nc(C)cc(C)c3c2N)cc1`, the “PER2::LUC luminescence” value worked out at 0.953 (time after treatment 24 h) and 0.979 (time after treatment 30 h).
As to `C=CCO/N=C1\c2ccccc2-c2nc(C#N)c(C#N)nc21`, the “PER2::LUC luminescence” value stood at 0.778 (time after treatment 24 h) and 0.699 (time after treatment 30 h).
In the case of `COc1ccc(CCC(=O)Nc2nc3ccc(Cl)cc3s2)cc1OC`, the “PER2::LUC luminescence” value is 0.875 and 0.954 (time after treatment 24 h); 1.04 and 0.951 (time after treatment 30 h).
`C=CC[C@@H]1[C@H](O)CC[C@@]2(C)[C@H]1CC[C@@H]1[C@@H]2CC[C@]2(C)[C@@H]([C@H](C)CCCC(C)C)CC[C@@H]12`: the “PER2::LUC luminescence” value is 0.994 (time after treatment 24 h) and 0.987 (time after treatment 30 h).
In the same order, the values of `CC(C)c1cc(-c2n[nH]c(=O)n2-c2ccc3c(ccn3C)c2)c(O)cc1O` are 0.062 and 0.052.
As to `CC1=C(/C=C/C(C)=C/C=C/C(C)=C/C=C/C=C(C)/C=C/C=C(C)/C=C/C2=C(C)CCCC2(C)C)C(C)(C)CCC1`, the “PER2::LUC luminescence” value runs as follows: (time after treatment 24 h) 1.07; (time after treatment 30 h) 0.941.
In the same order, the values of `O=c1c(N=Nc2ccc(CS(=O)(=O)O)cc2)c(-c2ccc(C[N+](=O)[O-])cc2)[nH]n1-c1ccccc1` are 1.09 and 1.08.
Turning to `CNC(=S)NCCSCc1[nH]cnc1C`, the “PER2::LUC luminescence” value stood at 1.06 (time after treatment 24 h) and 1.06 (time after treatment 30 h).
With `COc1cc(OC)c2c(OC)c(-c3ccc4c(c3)OCO4)c(=O)oc2c1`, the “PER2::LUC luminescence” value (time after treatment 24 h) is 1.02 and the “PER2::LUC luminescence” value (time after treatment 30 h) worked out at 1.21.
In the case of `COc1ccnc(C[S+]([O-])c2nc3cc(-n4cccc4)ccc3[nH]2)c1C` (centres undefined), the “PER2::LUC luminescence” value (time after treatment 24 h) was determined as 1.07 and the “PER2::LUC luminescence” value (time after treatment 30 h) was determined as 1.05.
In the same order, the values of `C[C@@H](Nc1cc(NS(=O)(=O)N2CCC2)nc(SCc2cccc(F)c2F)n1)[C@@H](O)CO` are 1.03 and 1.
On to `CC(=O)Nc1ccc(OC(=O)c2ccccc2O)cc1`, for which the “PER2::LUC luminescence” value by setting is: (time after treatment 24 h) 0.934; (time after treatment 30 h) 1.02.
In the case of `CC(=O)CC(=O)Nc1ccc(Cl)c(C(F)(F)F)c1`, the “PER2::LUC luminescence” value by setting is: (time after treatment 24 h) 1.35; (time after treatment 30 h) 1.37.
As to `CCCCc1ccc(NC(C)=O)c(C)c1`, the “PER2::LUC luminescence” value (time after treatment 24 h) stood at 1.1 and the “PER2::LUC luminescence” value (time after treatment 30 h) is 1.05.
With `C#CCN(C)Cc1ccccc1`, the “PER2::LUC luminescence” value was 0.93 and 0.871 (time after treatment 24 h); 0.955 and 0.95 (time after treatment 30 h).
Regarding `Nc1ncnc2c1c(-c1ccc(Oc3ccccc3)cc1)nn2[C@@H]1CCCNC1`, the “PER2::LUC luminescence” value (time after treatment 24 h) is 0.544 and the “PER2::LUC luminescence” value (time after treatment 30 h) stood at 0.62.
For the molecule `CC12CCC3c4ccc(O)cc4CCC3C1CCC2O` (centres undefined), the “PER2::LUC luminescence” value was determined as 0.721 (time after treatment 24 h) and 0.751 (time after treatment 30 h).
For `COc1ccc2[nH]c([S+]([O-])Cc3ncc(C)c(OC)c3C)nc2c1` (centres undefined), the “PER2::LUC luminescence” value worked out at 0.886 (time after treatment 24 h) and 1.08 (time after treatment 30 h).
In the same order, the values of `O=c1c(O)c(-c2ccc(O)cc2)oc2cc(O)cc(O)c12` are 1.01 and 0.989.
In the same order, the values of `CCc1c(C(=O)NNC(=O)C(O)c2cc(F)cc(F)c2)ccc(O)c1C` (centres undefined) are 0.99 and 0.823.
On to `COc1ccc(-c2cc(=O)c3c(OC)c(OC)c(OC)cc3o2)cc1OC`, for which the “PER2::LUC luminescence” value was determined as 0.736 (time after treatment 24 h) and 0.843 (time after treatment 30 h).
As to `O=C(Nc1cccc(NC(=O)c2cccc(O)c2O)c1)c1cccc(O)c1O`, the “PER2::LUC luminescence” value (time after treatment 24 h) was 0.916 and the “PER2::LUC luminescence” value (time after treatment 30 h) came out at 1.34.
Turning to `COc1cc(N2CCOCC2)ccc1NC(=O)c1csc(-c2cccnc2)n1`, the “PER2::LUC luminescence” value by setting is: (time after treatment 24 h) 0.906; (time after treatment 30 h) 1.02.
Consider `O=C(Nc1ccc(OC(F)(F)F)cc1)c1sccc1NCc1ccnc2ccccc12`, for which the “PER2::LUC luminescence” value came out at 1.76 (time after treatment 24 h) and 1.99 (time after treatment 30 h).
Regarding `CC(=O)Nc1ccc(C(=O)O)cc1`, the “PER2::LUC luminescence” value stood at 1.03 (time after treatment 24 h) and 0.901 (time after treatment 30 h).
On to `COc1ccccc1-c1nc(-c2ccccn2)no1`, for which the “PER2::LUC luminescence” value reads like this: (time after treatment 24 h) 0.948; (time after treatment 30 h) 0.943.
`O=C1C[C@@H](c2ccccc2)Oc2cc(O)cc(O)c21`: the “PER2::LUC luminescence” value by setting is: (time after treatment 24 h) 1.07; (time after treatment 30 h) 1.08.
Take `Nc1ccc(NC(=O)c2ccc(C(F)(F)F)cc2)nc1`: the “PER2::LUC luminescence” value reads like this: (time after treatment 24 h) 1.01; (time after treatment 30 h) 0.976.
In the case of `O=C(O)CC1CCC(c2ccc(-c3ccc4nc(C(=O)NCc5ccc(OC(F)(F)F)cc5)cn4c3)cc2)CC1` (centres undefined), the “PER2::LUC luminescence” value by setting is: (time after treatment 24 h) 1; (time after treatment 30 h) 1.1.
Turning to `COCCOC(=O)C1=C(C)NC(C)=C(C(=O)OC(C)C)C1c1cccc([N+](=O)[O-])c1` (centres undefined), the “PER2::LUC luminescence” value runs as follows: (time after treatment 24 h) 1.13; (time after treatment 30 h) 1.17.
On to `CC(=O)O[C@@H]1C[C@@]23C[C@@]24CC[C@H](O[C@@H]2OC[C@@H](O)[C@H](O)[C@H]2O)C(C)(C)[C@@H]4CC[C@H]3[C@]2(C)C[C@@H]3O[C@]4(C[C@@H](C)[C@@H]3[C@@]12C)O[C@H](O)[C@@]1(C)O[C@@H]41`, for which the “PER2::LUC luminescence” value is, setting by setting: (time after treatment 24 h) 0.888; (time after treatment 30 h) 0.982.
Turning to `CC(C)=CCC[C@@H](C)[C@H]1CC[C@@]2(C)C3=C(CC[C@]12C)[C@@]1(C)CC[C@H](O)C(C)(C)[C@@H]1CC3`, the “PER2::LUC luminescence” value runs as follows: (time after treatment 24 h) 1.06; (time after treatment 30 h) 0.995.
Consider `CC1(C)C2CCC1(C(=O)O)C(=O)C2` (centres undefined), for which the “PER2::LUC luminescence” value was found to be 0.998 (time after treatment 24 h) and 0.954 (time after treatment 30 h).
In the same order, the values of `C=CC(=O)c1ccc(CCCCCC)cc1` are 1.02 and 0.845.
As to `CNc1ccccc1C(=O)N1CCc2c([nH]c3ccccc23)C1=O`, the “PER2::LUC luminescence” value (time after treatment 24 h) was 1.56 and the “PER2::LUC luminescence” value (time after treatment 30 h) is 1.79.
Regarding `CC1(C)CC(NC(=O)C(=O)Nc2ccc(Cl)cc2)CC(C)(C)N1`, the “PER2::LUC luminescence” value reads like this: (time after treatment 24 h) 0.958; (time after treatment 30 h) 1.
For the molecule `CC(=O)NC[C@H]1CN(c2ccc(-c3ccc(CNCc4cnn[nH]4)cc3)c(F)c2)C(=O)O1`, the “PER2::LUC luminescence” value by setting is: (time after treatment 24 h) 1.03; (time after treatment 30 h) 1.09.
As for `O=C1NC(=O)/C(=C/c2ccc3c(c2)OC(F)(F)O3)S1`, the “PER2::LUC luminescence” value (time after treatment 24 h) is 1.31 and 1.12; the “PER2::LUC luminescence” value (time after treatment 30 h) was 1.42 and 1.06.
As to `COc1cc(CC(=O)O)ccc1O`, the “PER2::LUC luminescence” value by setting is: (time after treatment 24 h) 0.99; (time after treatment 30 h) 0.874.
Regarding `CN1C(=O)C(Cc2c[nH]c3ccccc23)NC1=S` (centres undefined), the “PER2::LUC luminescence” value runs as follows: (time after treatment 24 h) 1.15; (time after treatment 30 h) 1.36.
In the case of `CCOc1ccc2nc(S(N)(=O)=O)sc2c1`, the “PER2::LUC luminescence” value by setting is: (time after treatment 24 h) 1.19; (time after treatment 30 h) 1.28.
As to `Cc1onc(-c2ccccc2)c1C(=O)N1CCN(c2ccc([N+](=O)[O-])cc2Cl)CC1`, the “PER2::LUC luminescence” value was found to be 0.896 (time after treatment 24 h) and 1.04 (time after treatment 30 h).
In the same order, the values of `CC1(C)CCC(C)(C)c2cc(NC(=O)c3ccc(C(=O)O)cc3)ccc21` are 1.77 and 1.63.
Take `CCC1=C[C@H]2CN(C1)Cc1c([nH]c3ccccc13)[C@@](C(=O)OC)(c1cc3c(cc1OC)N(C)[C@H]1[C@@](O)(C(=O)OC)[C@H](OC(C)=O)[C@]4(CC)C=CCN5CC[C@]31[C@@H]54)C2`: the “PER2::LUC luminescence” value stood at 0.279 (time after treatment 24 h) and 0.324 (time after treatment 30 h).
Take `CCOC(=O)[N-]c1c[n+](N2CCOCC2)no1`: the “PER2::LUC luminescence” value worked out at 1.09 (time after treatment 24 h) and 1.74 (time after treatment 30 h).
Consider `O=Nc1c(O)[nH]c2c(Cl)c(Cl)ccc12`, for which the “PER2::LUC luminescence” value (time after treatment 24 h) turned out to be 1.05 and the “PER2::LUC luminescence” value (time after treatment 30 h) amounted to 1.07.
Take `CN(c1nccc(=O)[nH]1)C1CCN(c2nc3ccccc3n2Cc2ccc(F)cc2)CC1`: the “PER2::LUC luminescence” value runs as follows: (time after treatment 24 h) 1.07; (time after treatment 30 h) 1.45.
Take `C[C@H](NCc1ccc(OCc2cccc(F)c2)cc1)C(N)=O`: the “PER2::LUC luminescence” value by setting is: (time after treatment 24 h) 1.22 and 1.67; (time after treatment 30 h) 1.5 and 1.51.
Take `C[n+]1ccc(C=Cc2ccc3ccccc3c2)cc1`: the “PER2::LUC luminescence” value (time after treatment 24 h) came to 0.908 and the “PER2::LUC luminescence” value (time after treatment 30 h) stood at 1.07.
On to `CCOC(=O)C1=C(COCCN)NC(C)=C(C(=O)OC)[C@@H]1c1ccccc1Cl`, for which the “PER2::LUC luminescence” value runs as follows: (time after treatment 24 h) 0.445; (time after treatment 30 h) 0.46.
On to `NS(=O)(=O)c1ccc(-c2c(-c3ccccc3)noc2C(F)F)cc1`, for which the “PER2::LUC luminescence” value reads like this: (time after treatment 24 h) 1.04; (time after treatment 30 h) 1.
In the same order, the values of `COc1ccccc1O` are 0.97 and 0.878.
As for `CC1(C)C=Cc2cc3ccc(=O)oc3cc2O1`, the “PER2::LUC luminescence” value is, setting by setting: (time after treatment 24 h) 1.26; (time after treatment 30 h) 1.48.
Turning to `CC(C(=O)O)c1ccc(CC2CCCC2=O)cc1` (centres undefined), the “PER2::LUC luminescence” value runs as follows: (time after treatment 24 h) 0.779 and 1.02; (time after treatment 30 h) 1.36 and 1.08.
Turning to `COc1ccc(-c2cc(=O)c3c(O)c(OC)c(OC)c(OC)c3o2)cc1`, the “PER2::LUC luminescence” value amounted to 1.03 (time after treatment 24 h) and 1.16 (time after treatment 30 h).
